Tb PFK inh-1 – qHTS Assay to Find Inhibitors of T. brucei phosphofructokinase. T. brucei PFK, ADP-Glo luminescence. Potency, µM (doses to about 57.5 µM), actives largely listed as inhibitors. 330,000 compounds, 0.17% hits; note: nearly all actives have a fitted effect of over 60% in size
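ADP-Glo luminescence quantified ADP after 45 min at room temperature, with 1.25 nM T. brucei PFK, 0.1 mM ATP and 0.5 mM fructose-6-phosphate in pH 8.0 TEA buffer. qHTS titrations up to 57 µM; curves classified by quality.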
ERG Ets-DNA blk – qHTS for Small Molecule Inhibitors of the ERG Ets/DNA interaction; Transcriptional regulator ERG (Homo sapiens), P11308; fluorescence polarization, His-ERG Ets domain / labelled DNA; Potency, µM (highest dose often 76.9 µM), most hits filed as inhibitors; 370,000 compounds, 0.028% hits; AID 624246, 2012; active = well fitted inhibition curve with a large enough effect in the polarisation, with a control signal flat; inconclusive = small, poorly fitted or top-dose-only effect, or effect the other way, or a change in a side signal; inactive = no such curve, though single readings can be large or run the other way; the % refers to the polarisation;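 note: polarization taken with two DNA probes labelled with fluorescein and Texas red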
Target sequence (P11308 whole entry, looked up, the tested form may be a part): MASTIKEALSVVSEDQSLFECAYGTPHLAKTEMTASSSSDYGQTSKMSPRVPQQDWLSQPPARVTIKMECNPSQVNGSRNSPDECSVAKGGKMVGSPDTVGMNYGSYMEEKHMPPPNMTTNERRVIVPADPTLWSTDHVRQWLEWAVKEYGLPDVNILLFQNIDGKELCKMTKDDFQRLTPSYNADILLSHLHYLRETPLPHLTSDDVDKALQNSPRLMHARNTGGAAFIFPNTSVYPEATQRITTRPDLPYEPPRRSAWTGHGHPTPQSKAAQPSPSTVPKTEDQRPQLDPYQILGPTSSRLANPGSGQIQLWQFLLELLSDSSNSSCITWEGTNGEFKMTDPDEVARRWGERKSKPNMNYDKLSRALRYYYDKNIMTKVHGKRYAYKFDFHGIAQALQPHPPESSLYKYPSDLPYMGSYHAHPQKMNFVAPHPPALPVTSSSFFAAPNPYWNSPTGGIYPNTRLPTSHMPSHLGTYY
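His-tagged ERG Ets domain (1 uM in the protein solution; 300mM KCl, 50mM Tris-HCl, 1mM EDTA, 1mM DTT, pH 7.5) received compound, then a probe mix of 5 nM fluorescein-DNA and 100nM Texas-615-DNA. Fluorescence polarization was read for both dyes.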
Tb PGK inh – qHTS Assay to Find Inhibitors of Phosphoglycerate Kinase | Phosphoglycerate kinase, glycosomal (Trypanosoma brucei brucei), P07378 | PGK/GAPDH coupled, Kinase-Glo luminescence, 60 min | Potency, µM (titrated, usually from 57.5 µM), actives largely listed as inhibitors | 380,000 compounds, 0.043% hits | AID 602233, 2012; note: nearly all actives have a fitted effect of over 60% in size
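Recombinant glycosomal PGK reaction used 1,3-bisphosphoglycerate generated in-well by GAPDH (100nM final) in 100mM TEA pH 7.6, 5mM MgCl2, 0.01% Tween-20. After 60 minutes at room temperature, ATP was read by Kinase-Glo Plus luminescence end-point.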
BCR signal inh – qHTS Assay to Find Inhibitors of Chronic Active B-Cell Receptor Signaling | ABC-DLBCL IkBa-CBG/CBR reporter, luminescence ratio, 4 h | Potency, µM (top dose mostly 46.1 µM), actives largely listed as inhibitors | 340,000 compounds, 0.05% hits; active = well fitted inhibition curve with a large enough effect in the signal ratio, with a control signal flat, not every such curve was filed as active; inconclusive = small, poorly fitted or top-dose-only effect, or effect the other way, or a change in a side signal; the % refers to the signal ratio
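Doxycycline induced both beetle luciferases in TMD8 lymphoma cells; IKK-driven degradation limits the IkappaBalpha-fused green signal, while red luminescence normalises for cell number and nonspecific effects. Compounds tested up to 46 uM, 4 hrs.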
Pin1 inhibitor – qHTS Assay to Find Inhibitors of Pin1 | Peptidyl-prolyl cis-trans isomerase NIMA-interacting 1 (Homo sapiens), Q13526 | Pin1 FP peptide displacement, HiFluor488, 10 min | Potency, µM (highest dose often 115 µM), usual class: inhibitors | 390,000 compounds, 0.009% hits; active = well fitted inhibition curve with a large enough effect in the polarisation, with a control signal flat, not every such curve was filed as active; inconclusive = small, poorly fitted or top-dose-only effect, or effect the other way, or a change in a side signal; inactive = no such curve, though single readings can be large or run the other way; the % refers to the polarisation
Target sequence (Q13526 whole entry, looked up): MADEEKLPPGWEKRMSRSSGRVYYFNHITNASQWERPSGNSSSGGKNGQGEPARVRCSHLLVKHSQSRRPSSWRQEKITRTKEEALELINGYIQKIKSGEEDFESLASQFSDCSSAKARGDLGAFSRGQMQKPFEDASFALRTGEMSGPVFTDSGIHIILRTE
Tb PFK KinaseGlo – Tb PFK orthogonal confirmatory assay using ATP depletion (Kinase-Glo Plus) as an alternative measure of Tb PFK activity: Hit Validation. Tb PFK enzyme, ATP depletion, Kinase-Glo Plus luminescence. shares compounds with Tb PFK inh-1. AID 504636, 2011. 1,100 compounds, 47% hits. Potency, µM (highest dose often 57.5 µM); calls by dose curve; note: nearly all actives have a fitted effect of over 60% in size
Tb PFK inh-2 – Inhibitors of T. brucei phosphofructokinase: Hit Validation. shares compounds with Tb PFK inh-1. purified T. brucei PFK, ADP-Glo luminescence, 45 min. Potency, µM (series often up to 57.5 µM), actives largely listed as inhibitors. 1,100 compounds, 41% hits. AID 504637, 2011; note: nearly all actives have a fitted effect of over 60% in size
A number is an active result; - = inactive; ? = inconclusive; . = no result given. Shown are actives, neighbours in structure and some others; about 0.25% of the full set was active somewhere. Unless noted, calls come from the whole dose curve; as a rule, active = well fitted curve in the direction sought with a large enough effect; inconclusive = small, poorly fitted or top-dose-only effect, or another doubt; inactive = no such curve, though single readings can be large; an effect the other way counts as inactive or inconclusive.

SMILES	Tb PFK inh-1	ERG Ets-DNA blk	Tb PGK inh	BCR signal inh	Pin1 inhibitor	Tb PFK KinaseGlo	Tb PFK inh-2
Cc1cc2c(c(C)c1Cl)C(c1ccc3c(c1)OCO3)CC(O)(c1ccccc1)O2 (stereo unspecified)	.	.	.	.	-	.	.
N#Cc1nc(Nc2cc(F)cc(F)c2)nc(NC2CCCC2)n1	.	.	.	.	-	.	.
CCCSc1cc(NCCOC(C)=O)c([N+](=O)[O-])c2nonc12	-	-	-	-	-	.	.
Cc1ccc(S(=O)(=O)N2CCN(S(=O)(=O)c3ccc4c(c3)OCCCO4)CC2)cc1	.	.	.	.	-	.	.
O=C(N/N=C/c1sc2ccccc2c1O)c1cccc2ccccc12	?	-	-	?	?	-	?
CN1CCc2ccccc2Cc2[nH]c3ccccc3c2CC1	12µM	-	-	-	-	15µM	13µM
CCCCN1CCc2c([nH]c3ccccc23)C1=O	-	-	-	-	-	.	.
CCOC(=O)N1C(COCc2ccccc2)C=CCS1(=O)=O (stereo unspecified)	.	.	.	.	-	.	.
O=[N+]([O-])c1cc(C2Nc3cccc4cccc(c34)N2)ccc1Cl	-	-	-	-	-	.	.
C=CCN1C(=O)/C(=C2/Sc3ccccc3N2CC)SC1=S	-	-	-	-	?	.	.
Clc1ccc(CN2CCN(c3ncccn3)CC2)cc1Cl	-	-	-	-	-	.	.
C/C=C(/C)C(=O)Nc1cccc(C2=NOC3(C2)C[C@H](C(N)=O)N(C(=O)c2ccc(Cl)cc2)C3)c1 (stereo partly specified)	-	-	-	?	-	.	.
Cc1ccc(C(=O)C[n+]2cc(-c3ccc(C)cc3)n3c2CCCCC3)cc1	-	-	-	?	-	.	.
Nc1nc(SCc2ccc(Cl)c(Cl)c2)n[nH]1	13µM	-	-	?	-	9.5µM	13µM
CC(C)CN1C(=S)SC(C)(C)C1n1oc(=O)n(-c2ccc(Cl)cc2)c1=O (stereo unspecified)	27µM	-	.	?	-	-	-
Cc1cc2c(s1)c1cnn(Cc3ccc(OC(F)F)cc3)c(=O)c1n2C	.	.	.	.	-	.	.
COc1ccc(C2c3c(n(CCCc4ccccc4)cnc3=N)Oc3ccc4ccccc4c32)cc1OC (stereo unspecified)	.	.	.	.	-	.	.
Cc1nnc(Sc2cc(NCCCO)c([N+](=O)[O-])c3nonc23)s1	6µM	-	-	?	?	1.9µM	3.4µM
O=c1c2ccccc2sn1-c1cc(S(=O)(=O)N2CCOCC2)ccc1N1CCCC1	9.5µM	-	-	?	-	?	?
CCSS(=O)(=O)c1cccc2cccnc12	21µM	-	-	?	-	8.5µM	19µM
Cc1cc2c(s1)c1cnn(Cc3ccc(SC(F)(F)F)cc3)c(=O)c1n2C	.	.	.	.	-	.	.
Fc1cccc(-c2csc(-c3ccno3)n2)c1	?	-	-	-	-	?	?
CN1C(=S)SC(C)(C)C1N(O)C(=O)Nc1ccc(Cl)cc1 (stereo unspecified)	-	-	-	?	-	.	.
O=C(NCCCN1CCOCC1)c1sc2cc(Cl)ccc2c1Cl	-	-	-	-	-	.	.
COc1ccc(OC)c2c1C(=O)C(Cl)=C(Cl)C2=O	1.2µM	-	-	?	?	0.34µM	0.67µM
SMILES	Tb PFK inh-1	ERG Ets-DNA blk	Tb PGK inh	BCR signal inh	Pin1 inhibitor	Tb PFK KinaseGlo	Tb PFK inh-2
O=S(=O)(c1ccc2c(c1)OCCO2)C1CCN(S(=O)(=O)c2c(F)cccc2F)CC1	.	.	.	.	-	.	.
CN(C)c1cccc(-c2ccnc(N3CCC(C(N)=O)CC3)n2)c1	.	.	.	.	-	.	.
N=c1n(CCO)c2ccccc2n1CCOc1ccccc1	24µM	-	-	-	-	13µM	21µM
COc1nccnc1NS(=O)(=O)c1ccc(NCc2cc(Br)ccc2O)cc1	?	-	-	-	?	?	-
COC(=O)c1[nH]c2ccc(C)cc2c1NC(=O)CN1CCCc2ccccc21	?	-	-	?	-	-	?
Cc1cc2c(s1)c1cnn(Cc3cccc(C(F)(F)F)c3)c(=O)c1n2C	.	.	.	.	-	.	.
O=c1oc2cc(O)c(Cl)cc2c2ccccc12	-	-	-	-	-	.	.
COc1ccc(NS(=O)(=O)c2ccc(C)c(NC(=O)CN3C(=O)NC4(CCCC4)C3=O)c2)cc1	?	-	-	-	-	-	?
O=C1OC(c2ccccc2)=N/C1=C\C=C\c1ccccc1[N+](=O)[O-]	?	-	-	-	-	.	.
O=C(Cc1ccc(Cl)c(Cl)c1)N/N=C/c1cccnc1	12µM	-	-	-	-	5.4µM	12µM
Cc1cc(C(=O)COC(=O)c2ccc(F)cc2)c(C)n1C	-	-	-	-	-	.	.
Clc1ccc(COc2ccccn2)cc1Cl	17µM	-	-	-	-	12µM	27µM

Screens deposited in PubChem by National Center for Advancing Translational Sciences (NCATS).
